Drawing on PubChem BioAssay (NCI), this text covers growth for 13 compounds.

Test systems include SR leukemia; RPMI-8226 leukemia; OVCAR-8 ovarian; OVCAR-5 ovarian; OVCAR-4 ovarian; SK-OV-3 ovarian; IGROV1 ovarian; OVCAR-3 ovarian; HS 578T breast; NCI/ADR-RES ovarian.
Experiment in all cases: NCI-60 one-dose screen, 48 h (100 = growth as untreated, 0 = no growth, -100 = all killed)
Details in all cases: 10 µM unless noted

About 83,000 compounds went through this panel and 20% of them were active in at least one assay; those are over-represented in the sample as a whole.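 48-hour exposure, single concentration, 96-well plates; percent growth endpoint where 0 means no net growth. Active: below 10.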 Values without a mark were called inactive. Active and inactive are the calls of the source.

Regarding `CN(C)c1ccc(Nc2c3ccccc3nc3cc(NC(=O)CCN4CCCC4)ccc23)cc1`, the growth was -19.3% (active) in the assay on SR leukemia; -35.5% (active) with RPMI-8226 leukemia; 4.51% (active) with OVCAR-8 ovarian; 11.5% with OVCAR-5 ovarian; -17.9% (active) in the assay on OVCAR-4 ovarian; 16.6% with SK-OV-3 ovarian. The growth in the assay on IGROV1 ovarian is 1.29% (active); with OVCAR-3 ovarian, -38.6% (active); in the assay on HS 578T breast, 19.8%; in the assay on NCI/ADR-RES ovarian it was 58.3%.
Take `COc1cc(NC(C)CCCNC(=O)CCC(=O)NCCCNCCCCCCCCCCNCCCNC(=O)CCC(=O)NCCCC(C)Nc2cc(OC)cc3cccnc23)c2ncccc2c1` (stereo not drawn): the growth in the assay with SR leukemia is 92% [8 µM]; in the assay with RPMI-8226 leukemia it was 52.9% [8 µM]; in the assay on OVCAR-8 ovarian it was 77.7% [8 µM]; with OVCAR-5 ovarian, 79.3% [8 µM]; in the assay with OVCAR-4 ovarian, 4.17% [8 µM] (active); with SK-OV-3 ovarian it was 116% [8 µM]. Also, the growth in the assay with IGROV1 ovarian is 57.9% [8 µM]; with OVCAR-3 ovarian, 41.4% [8 µM]; in the assay with HS 578T breast, 64.5% [8 µM]; with NCI/ADR-RES ovarian, 101% [8 µM].
`N#Cc1cc(-c2nc3ccccc3s2)c(=O)n(NS(=O)(=O)c2ccccc2)c1N`: the growth in the assay with SR leukemia was 108%; in the assay on RPMI-8226 leukemia, 103%; in the assay with OVCAR-8 ovarian it was 106%; in the assay on OVCAR-5 ovarian, 102%; in the assay on OVCAR-4 ovarian, 107%; with SK-OV-3 ovarian, 90.3%. For the same compound, the growth with IGROV1 ovarian was 98.7%; with OVCAR-3 ovarian it was 114%; in the assay with HS 578T breast, 101%; with NCI/ADR-RES ovarian, 105%.
`CC(C)(C)c1cc(C=O)cc(C(C)(C)C)c1O`: the growth was 101% in the assay on SR leukemia; 72.7% in the assay with RPMI-8226 leukemia; 94.1% in the assay with OVCAR-8 ovarian; 108% with OVCAR-5 ovarian; 98.7% in the assay on OVCAR-4 ovarian; 110% with SK-OV-3 ovarian. In addition, the growth in the assay on IGROV1 ovarian was 106%; in the assay on OVCAR-3 ovarian, 101%; in the assay on NCI/ADR-RES ovarian, 98.8%.
Take `O=C(Nc1cccc(C(=O)N2CCc3ccc(Cl)cc32)c1)c1ccco1`: the growth was 20.4% in the assay on SR leukemia; 34.6% in the assay on RPMI-8226 leukemia; 51.5% in the assay with OVCAR-8 ovarian; 70.7% with OVCAR-5 ovarian; 70.5% with OVCAR-4 ovarian; 82.6% in the assay with SK-OV-3 ovarian. The growth with IGROV1 ovarian is 31.1%; with OVCAR-3 ovarian, 18.2%; in the assay on HS 578T breast, 28.9%; with NCI/ADR-RES ovarian it was 24.2%.
For `C=C1C(=O)O[C@H]2[C@H]1CC/C(CNC(=O)/C=C/c1ccccc1)=C\CC[C@@]1(C)O[C@@H]21`, the growth with SR leukemia was 6.13% (active); in the assay on RPMI-8226 leukemia, -10.5% (active); in the assay with OVCAR-8 ovarian, 5.85% (active); in the assay with OVCAR-5 ovarian, -21.6% (active); with OVCAR-4 ovarian, 38.5%; in the assay with SK-OV-3 ovarian, 109%. The growth with IGROV1 ovarian is -16.9% (active); in the assay on OVCAR-3 ovarian, -85.1% (active); with HS 578T breast, 28.6%; in the assay on NCI/ADR-RES ovarian, 69.1%.
Take `CNC(=O)c1cc(Cn2nc(C)c(NC(=O)Nc3ccc(Cl)c(C(F)(F)F)c3)c2C)ccn1`: the growth in the assay on SR leukemia was 91.9%; with RPMI-8226 leukemia it was 94.9%; in the assay with OVCAR-8 ovarian, 97%; with OVCAR-5 ovarian, 99.7%; in the assay on OVCAR-4 ovarian, 87.1%; in the assay on SK-OV-3 ovarian it was 95.2%. The growth in the assay on IGROV1 ovarian is 109%; in the assay with OVCAR-3 ovarian it was 109%; in the assay on HS 578T breast it was 97.1%; in the assay on NCI/ADR-RES ovarian, 98.8%.
For `COc1ccccc1/C=C1\Oc2cc(OCCN3CCCC3)ccc2C1=O`, the growth in the assay with SR leukemia was -8.89% (active); in the assay with RPMI-8226 leukemia, 82.2%; in the assay with OVCAR-8 ovarian, 91.8%; with OVCAR-5 ovarian it was 86.2%; in the assay with OVCAR-4 ovarian, 93.9%; in the assay with SK-OV-3 ovarian, 98.2%. In addition, the growth was 97.3% with IGROV1 ovarian, 96.2% with OVCAR-3 ovarian, 80.6% in the assay on HS 578T breast and 90.9% in the assay with NCI/ADR-RES ovarian.
On to `COc1ccc(C(=O)NNc2nc(Cl)nc(N3CCN(C(c4ccccc4)c4ccccc4)CC3)n2)cc1`, for which the growth is -29.6% (active) in the assay with SR leukemia; 84.2% in the assay on RPMI-8226 leukemia; 34.1% in the assay on OVCAR-8 ovarian; 96.9% with OVCAR-5 ovarian; 20.5% in the assay on OVCAR-4 ovarian; 101% in the assay with SK-OV-3 ovarian. Besides, the growth with IGROV1 ovarian is -59.7% (active); with OVCAR-3 ovarian it was -71.5% (active); with HS 578T breast, 67.1%; in the assay with NCI/ADR-RES ovarian it was 50%.
As to `COc1cc2c(c(O)c1Cl)C(=O)c1c(O)cc(C[C@H](C)O)cc1[C@H]2[C@H]1c2cc(C[C@H](C)O)cc(O)c2C(=O)c2c1cc(OC)c(Cl)c2O`, the growth in the assay on SR leukemia was 12.3%; in the assay with RPMI-8226 leukemia, 14.1%; in the assay with OVCAR-8 ovarian it was 12.8%; in the assay on OVCAR-5 ovarian it was 8.75% (active); in the assay on OVCAR-4 ovarian it was 12.7%; with SK-OV-3 ovarian it was 8.1% (active). Further, the growth in the assay with IGROV1 ovarian was 10.4%; in the assay on OVCAR-3 ovarian, -20.4% (active); in the assay on HS 578T breast, 11%; with NCI/ADR-RES ovarian, 71.3%.
For `COc1ccc(/C=C/c2nc(Nc3ccc(S(=O)(=O)Nc4nc(C)cc(C)n4)cc3)c3ccccc3n2)cc1`, the growth with SR leukemia was 49.5%; in the assay on RPMI-8226 leukemia it was 62.3%; with OVCAR-8 ovarian, 66.1%; in the assay on OVCAR-5 ovarian, 74.9%; in the assay with OVCAR-4 ovarian it was 77.2%; with SK-OV-3 ovarian, 90.9%. Moreover, the growth with IGROV1 ovarian was 90.8%; with OVCAR-3 ovarian, 79.6%; in the assay on HS 578T breast it was 83.1%; with NCI/ADR-RES ovarian it was 73.1%.
Turning to `CC1(C)CC(=O)C2=C(C1)N(c1ccc(F)cc1F)C(N)=C(C#N)C2c1cc(Br)ccc1F` (stereo not drawn), the growth is 31% in the assay with SR leukemia; 80.6% in the assay with RPMI-8226 leukemia; 86.7% in the assay with OVCAR-8 ovarian; 107% with OVCAR-5 ovarian; 83.1% with OVCAR-4 ovarian; 131% in the assay on SK-OV-3 ovarian. Also, the growth is 94.3% in the assay with IGROV1 ovarian, 99.7% with OVCAR-3 ovarian, 105% with HS 578T breast and 85.7% in the assay with NCI/ADR-RES ovarian.
Take `COc1ccc(OC)c(CCn2cncc2-c2c[nH]c3ccccc23)c1`: the growth in the assay with SR leukemia is 60.1%; with RPMI-8226 leukemia, 45.6%; in the assay with OVCAR-8 ovarian it was 89.4%; in the assay with OVCAR-5 ovarian, 94.4%; in the assay with OVCAR-4 ovarian, 44.6%; in the assay on SK-OV-3 ovarian, 72.9%. For the same compound, the growth with IGROV1 ovarian was 44%; in the assay on OVCAR-3 ovarian it was 57%; in the assay on NCI/ADR-RES ovarian, 71.1%.
